The campaign covered roughly 65,000 compounds. About 2,100 (3.2%) showed an effect of 50% or more. The median lay at about -52%. The full list was thinned out, with strong results kept by preference.
Tested on: Plasmodium falciparum
Test: Screen against P. falciparum Asexual Blood Stage (ABS), at 5uM
Type: functional, Dd2
Settings: tested at 5 uM

SMILES	INHIBITION
CSC(C)C(=O)N(C)CCCc1cc(-c2ccccc2)no1 (centres undefined)	-25.3%
Cc1cc(N2CCCN(Cc3ccc(C)o3)CC2)ccn1	35.2%
Cc1ccc(C(=O)N2CCN(Cc3cccs3)CC2)n1C	-20.2%
Fc1cccc(CNCC2OCCc3cn(CC4CCOCC4)nc32)c1 (centres undefined)	17.8%
COc1ccc(C(=O)NCC(c2cccn2C)N2CCN(C)CC2)cc1 (centres undefined)	-35%
COc1cccc(C(=O)C2CCCN(c3cc(C#N)ccn3)C2)c1 (centres undefined)	-25.2%
Cc1ccc(C(=O)N2CCOC3(CCCC3)C2)c(=O)[nH]1	-106%
Cc1cc(S(=O)(=O)N2CCCN3CCCC3C2)ccc1F (centres undefined)	69.1%
CC(Nc1ccc(C#N)cc1F)c1cccc(S(N)(=O)=O)c1 (centres undefined)	-49.5%
CC(C)CN1CCCC1c1ccc(C(=O)Nc2cn(C)nn2)s1 (centres undefined)	52.9%
c1cnn(CC2CCCN2Cc2cn3ccsc3n2)c1 (centres undefined)	64.9%
Cc1noc(C)c1C(=O)N1CCCC(c2c(C)c(=O)nc3n2CCC3)C1 (centres undefined)	-105%
CCC[C@@H]1CN(S(=O)(=O)c2ccc(C)c(F)c2)C[C@H]1N(C)C	39.9%
Cc1ccc(-c2nc(CSCCC(=O)NC(N)=O)co2)cc1	-132%
COc1ccc(CN2CCOC(CCc3ccnc(N)c3)C2)cc1 (centres undefined)	38.1%
COc1cccc(CCC2CCCN(Cc3ncc[nH]3)C2)c1 (centres undefined)	22%
COc1ccc(CN2CCCC(N3CCCC3)C2)cc1Cn1cncn1 (centres undefined)	-34.2%
COc1cc(C2c3c(n[nH]c3C)N=C3COC(=O)C32)cc2c1OCO2 (centres undefined)	-31.7%
CN(C)CCN(C)c1nc(CCc2ccccc2)nc2c1cnn2C	51.9%
N#Cc1cccc(CNCCC(=O)N2CCc3sccc3C2)c1	21.5%
C/N=C1/c2cc3cc(OC)ccc3n2CCN1Cc1ccccc1	25.3%
O=C(O)Cn1ccc(=O)c2ccccc21	-123%
COC(=O)c1cc(OCC2CCC2)cc(C(=O)N[C@@H](C)CO)c1	-90%

SMILES	INHIBITION
CCc1nc(C)c(C(=O)NCCNC(=O)c2cccs2)s1	-96.9%
Cc1cc(C)c(CNC(=O)NCCC2CCCO2)c(=O)[nH]1 (centres undefined)	20.5%
CCOc1nn(CC)cc1-c1nnc(SCc2ccccn2)n1C	-121%
Cc1cc(C2CCCN(CC(=O)N3CCc4ccccc43)C2)n[nH]1 (centres undefined)	-81.5%
Cc1ccc(C(=O)NCCCNS(C)(=O)=O)cc1-n1cccc1	-137%
Cc1cc(CN(C)C(C(=O)O)c2ccc(C(C)(C)C)cc2)on1 (centres undefined)	-96.1%
Cc1ccc(OC2(C(=O)NC(C)c3csc(C)n3)CCNCC2)cc1 (centres undefined)	11.3%
Cc1nc(C)n(CC2CCCN2Cc2nnc(-c3ccco3)o2)n1 (centres undefined)	-53.7%
Cc1cnc(CCNc2cccc(CC3CCCNC3)n2)s1 (centres undefined)	65.5%
Cc1ccccc1CN1CCCC1c1cncc(Nc2nncs2)n1 (centres undefined)	-20.5%
CC(C)n1c(=O)c2sccc2n(CC(=O)Nc2ccccc2)c1=O	-27.6%
Clc1ccc(CN2CCCCC2Cn2cncn2)c2ncccc12 (centres undefined)	17.8%
COc1ccc(S(=O)(=O)N2Cc3c(CN(C)C)nn(C)c3C2)cc1	40.7%
Cc1oc(-c2ccco2)nc1CN1CCCC(Cn2cncn2)C1 (centres undefined)	56.4%
COc1ccc(CC(=O)NC(C)c2nc3cccnc3n2C(C)C)cc1 (centres undefined)	-100%
NC1CCCc2c1cnn2-c1cc(F)cc(F)c1 (centres undefined)	53.6%
COc1cc(CNC2CCN(c3ccccc3)C2)cc(OC)c1OC (centres undefined)	64.6%
NCC1CCCCN1C(=O)Cc1ccc(F)c(F)c1 (centres undefined)	9.77%
Cc1csc(N2CCN(C(=O)C3(C#N)CCCC3)CC2)n1	-111%
c1ccc(-c2nc3c(c(NCCn4cccc4)n2)CCNCC3)nc1	-0.552%
NC(=O)c1ccccc1Oc1cnc(C2CCCN2)cn1 (centres undefined)	-95.3%
CC(C)Nc1nc(N2CCCC2)nc2c1CN(C(C)C)CC2	66.8%
COc1ccc(C(O)CN2CC(n3cc(C)cn3)C2)cc1 (centres undefined)	22%

SMILES	INHIBITION
CCC(CO)N(CC=C(C)C)Cc1ccsc1 (centres undefined)	23.4%
CCc1cnc(C)nc1NCCN1CCC(O)CC1	-27.7%
COc1ccc(-c2n[nH]c(C)c2CC(=O)NCC2CCOCC2)cc1	6.29%
CC(=O)NC1CCCN(Cc2ccn(C)c(=O)c2)C1 (centres undefined)	-10.7%
c1ncn(CC2CCCCN2Cc2cn3ccsc3n2)n1 (centres undefined)	61.4%
Cc1ccc(CN2Cc3nccn3CC(Cn3cccn3)C2)s1 (centres undefined)	-26.9%
OCC1(Cc2ccccc2F)CCCN(c2ccc3ccccc3n2)C1 (centres undefined)	-37.1%
COc1ccc(NC(=O)c2cnc(N3CCN(C)CC3)nc2C)cc1	-103%
CCOc1ccccc1C1CCCN1 (centres undefined)	-8.92%
CCC(c1ccc(F)cc1F)N1CCN(CCO)CC1 (centres undefined)	34.1%
CCN(CC)C(=O)c1ccn(COc2cccc(Cl)c2Cl)n1	-133%
O=C(Nc1cccc(F)c1)C1CCCN1c1nccs1 (centres undefined)	-77.8%
CC1=N[C@@]2(CC[C@@H]3CN(Cc4cccc(Cl)c4)C[C@@H]32)C(=O)N1CC1CC1	67.2%
CC(C)CCc1nc(CNCC2CCCN2c2cccnn2)cs1 (centres undefined)	67.4%
COc1ccccc1C(=O)N1CCNCC1C(N)=O (centres undefined)	-114%
NC(C(=O)N1CCSc2ccccc2C1)c1ccccc1 (centres undefined)	60.9%
CCN(Cc1ccccn1)Cc1cc(Cl)ccc1OC	-28.3%
CC(OCC1CC1)C(=O)Nc1ncn(CC(=O)N2CCCCCC2)n1 (centres undefined)	36.5%
Cc1ccc(CN2CCOCC3(CCN(Cc4cccs4)C3)C2)o1 (centres undefined)	41.9%
Cc1cccc(=O)n1CCC(=O)N1CC[C@](C)(O)[C@H](C)C1	-97.5%
Cn1ncc2c(NCCC34CCCN3CCC4)nc(C3CCCC3)nc21	63.3%
c1cnn(CC2CCCN2c2ncnc3ccsc23)c1 (centres undefined)	-122%
Cc1nc(CN2CCN(c3nc4c(s3)c(C)nn4C)CC2)cs1	-145%
